Results filed as inconclusive are left out. Active and inactive are the calls of the source. Unless noted, the call rests on the fitted dose curve; in most records, active means well fitted curve in the direction sought with a large enough effect; inconclusive means small, poorly fitted or top-dose-only effect, or another doubt; inactive means no such curve, though single readings can be large; an effect the other way counts as inactive or inconclusive.
Key:
[1] = target: Cytochrome P450 3A4 (Homo sapiens) (UniProt P08684); assay: qHTS Assay for Inhibitors and Substrates of Cytochrome P450 3A4 (AID 884); further: on the % scale 0 is the no-effect control and ±100 the full control effect; nearly all actives have a fitted effect of over 50% in size
Cytochrome P450 3A4 (Homo sapiens), sequence (P08684 whole entry, looked up): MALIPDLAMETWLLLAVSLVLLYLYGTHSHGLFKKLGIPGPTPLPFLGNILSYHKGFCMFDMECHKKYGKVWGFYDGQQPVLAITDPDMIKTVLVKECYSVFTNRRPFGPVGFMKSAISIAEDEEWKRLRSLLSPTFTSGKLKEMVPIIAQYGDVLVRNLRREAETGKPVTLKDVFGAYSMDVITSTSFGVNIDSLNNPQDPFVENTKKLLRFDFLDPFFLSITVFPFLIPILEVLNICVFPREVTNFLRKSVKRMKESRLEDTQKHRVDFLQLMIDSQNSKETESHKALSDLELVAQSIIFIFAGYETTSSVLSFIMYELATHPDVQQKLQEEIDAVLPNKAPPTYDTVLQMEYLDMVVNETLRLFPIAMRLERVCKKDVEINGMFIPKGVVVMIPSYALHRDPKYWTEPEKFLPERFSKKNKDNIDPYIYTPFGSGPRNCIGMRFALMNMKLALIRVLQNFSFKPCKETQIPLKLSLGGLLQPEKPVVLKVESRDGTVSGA
Method in brief: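 Luminescent readout of luciferin produced by CYP3A4 (20 nM) dealkylation of Luciferin-PPXE, 25 uM (its KM). NADPH-driven reaction ran 60 min at RT after 10 min compound preincubation; data scaled to 57 uM ketoconazole as 100% inhibition.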

[2] = Confirmation and Secondary Assay for Modulators of Hemoglobin Beta Chain Splicing at IVS2 654 locus (AID 910); further: % of control where 0% means no effect
Method in brief: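 HeLa cells stably carrying EGFP interrupted by mutant beta-globin IVS2-654 intron (CMV-driven) were treated with compound for 2 days at 37C; corrected splicing was scored as total peak GFP intensity per well (488 nm excitation, 500-520 nm emission).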

[3] = Confirmation and Secondary Assay for Modulators of Hemoglobin Beta Chain Splicing at IVS2 705 locus (AID 930);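 further: HeLa cells stably expressing the EGFP-705 splicing reporter; GFP fluorescence per well restored by corrected splicing of the IVS2-705 intron in EGFP; % of control where 0% means no effect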
Method in brief: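 Read-out: total peak GFP fluorescence per well (488 nm excitation, 500-520 nm emission) by laser-scanning cytometry. Cells: HeLa EGFP-705 splicing reporter, 2 days compound exposure in Optimem/2% FCS.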

[4] = qHTS Assay for Lipid Storage Modulators (AID 1519; calls by dose curve; on activity change, negative = inhibition: on the % scale 0 is the no-effect control and ±100 the full control effect); details: Drosophila S3 cells, BODIPY lipid droplet/cell ratio, laser cytometry, cells loaded with oleic acid
Method in brief: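 Cells seeded at 5,000 per well were treated with compounds over a concentration series and loaded with oleic acid (400 uM, as added). Lipid droplet fluorescence (488 nm excitation, 500-530 nm channel) was read by laser-scanning cytometry and normalized to 20 uM Triacsin C.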

[5] = target: ATP-dependent 6-phosphofructokinase (Trypanosoma brucei brucei) (UniProt O15648); assay: qHTS Assay to Find Inhibitors of T. brucei phosphofructokinase: hit validation (AID 492961);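 further: luminescence reports ADP formed as PFK phosphorylates fructose-6-phosphate with ATP; on the % scale 0 is the no-effect control and ±100 the full control effect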
ATP-dependent 6-phosphofructokinase (Trypanosoma brucei brucei), sequence (O15648 whole entry, looked up): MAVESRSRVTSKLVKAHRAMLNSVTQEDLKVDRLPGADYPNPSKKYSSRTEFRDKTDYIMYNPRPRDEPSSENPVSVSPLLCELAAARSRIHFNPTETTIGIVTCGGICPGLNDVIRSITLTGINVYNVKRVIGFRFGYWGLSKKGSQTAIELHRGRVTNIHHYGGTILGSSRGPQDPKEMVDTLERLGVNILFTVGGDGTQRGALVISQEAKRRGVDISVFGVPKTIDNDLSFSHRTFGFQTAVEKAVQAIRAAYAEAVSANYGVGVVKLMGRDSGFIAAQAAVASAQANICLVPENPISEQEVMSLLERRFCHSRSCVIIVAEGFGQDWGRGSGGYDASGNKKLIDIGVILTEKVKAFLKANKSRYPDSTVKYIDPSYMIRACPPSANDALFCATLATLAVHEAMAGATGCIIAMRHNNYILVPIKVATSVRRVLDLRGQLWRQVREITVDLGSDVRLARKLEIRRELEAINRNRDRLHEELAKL
Method in brief: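 PFK 1.25 nM, F6P 0.5 mM, ATP 0.1 mM, MgCl2 5 mM, 0.1 M TEA pH 8.0, Tween20 0.01%, BSA 0.1%; 45 min RT. ADP-Glo two-step detection, luminescence. qHTS titration; curve fitting with curve-class categorization.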

[6] = target: Ubiquitin carboxyl-terminal hydrolase 1 (Homo sapiens) (UniProt O94782); assay: Inhibitors of USP1/UAF1: Pilot qHTS (AID 504865);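 further: rhodamine fluorescence freed from ubiquitin-rhodamine substrate followed over time; top concentration of the series differs between compounds; on the % scale 0 is the no-effect control and ±100 the full control effect; nearly all actives have a fitted effect of over 35% in size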
Ubiquitin carboxyl-terminal hydrolase 1 (Homo sapiens), sequence (O94782 whole entry, looked up): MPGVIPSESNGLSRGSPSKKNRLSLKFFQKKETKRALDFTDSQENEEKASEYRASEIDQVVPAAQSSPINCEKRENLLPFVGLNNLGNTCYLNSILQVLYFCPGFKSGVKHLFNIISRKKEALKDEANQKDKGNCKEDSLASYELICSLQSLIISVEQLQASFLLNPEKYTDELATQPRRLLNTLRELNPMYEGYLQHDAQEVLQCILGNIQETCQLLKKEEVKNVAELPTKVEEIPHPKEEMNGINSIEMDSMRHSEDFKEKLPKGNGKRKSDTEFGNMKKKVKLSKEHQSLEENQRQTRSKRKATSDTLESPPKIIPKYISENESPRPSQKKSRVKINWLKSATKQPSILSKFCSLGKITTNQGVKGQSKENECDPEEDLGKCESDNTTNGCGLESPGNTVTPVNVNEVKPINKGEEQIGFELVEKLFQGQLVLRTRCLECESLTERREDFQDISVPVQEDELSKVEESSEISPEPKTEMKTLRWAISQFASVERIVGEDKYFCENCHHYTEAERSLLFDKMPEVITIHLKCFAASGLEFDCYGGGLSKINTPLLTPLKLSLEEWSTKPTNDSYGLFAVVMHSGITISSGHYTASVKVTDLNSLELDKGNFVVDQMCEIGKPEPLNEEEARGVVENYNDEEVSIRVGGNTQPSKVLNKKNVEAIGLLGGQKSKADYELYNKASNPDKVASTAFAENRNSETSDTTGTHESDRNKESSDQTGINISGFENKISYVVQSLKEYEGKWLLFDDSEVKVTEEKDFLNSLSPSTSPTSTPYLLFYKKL
Method in brief: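 USP1/UAF1 complex (1nM) preincubated with compound 15 min at room temperature, then Ub-Rho substrate (150nM final) added. Fluorescence read kinetically at 480/540 nm, 6 reads every 60 seconds. Buffer: 50mM HEPES pH 7.8, 0.5mM EDTA, 0.1 mg/ml BSA, 1mM TCEP, 0.01% Tween-20.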

[7] = target: Luciferin 4-monooxygenase (Photinus pyralis) (UniProt P08659); assay: Biochemical firefly luciferase enzyme assay for NPC (AID 624030);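 further: purified P. pyralis luciferase at 10 nM with luciferin and ATP substrate; 0% = DMSO and -100% = full luciferase inhibition by PTC124 control; nearly all actives have a fitted effect of over 70% in size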
Luciferin 4-monooxygenase (Photinus pyralis), sequence (P08659 whole entry, looked up): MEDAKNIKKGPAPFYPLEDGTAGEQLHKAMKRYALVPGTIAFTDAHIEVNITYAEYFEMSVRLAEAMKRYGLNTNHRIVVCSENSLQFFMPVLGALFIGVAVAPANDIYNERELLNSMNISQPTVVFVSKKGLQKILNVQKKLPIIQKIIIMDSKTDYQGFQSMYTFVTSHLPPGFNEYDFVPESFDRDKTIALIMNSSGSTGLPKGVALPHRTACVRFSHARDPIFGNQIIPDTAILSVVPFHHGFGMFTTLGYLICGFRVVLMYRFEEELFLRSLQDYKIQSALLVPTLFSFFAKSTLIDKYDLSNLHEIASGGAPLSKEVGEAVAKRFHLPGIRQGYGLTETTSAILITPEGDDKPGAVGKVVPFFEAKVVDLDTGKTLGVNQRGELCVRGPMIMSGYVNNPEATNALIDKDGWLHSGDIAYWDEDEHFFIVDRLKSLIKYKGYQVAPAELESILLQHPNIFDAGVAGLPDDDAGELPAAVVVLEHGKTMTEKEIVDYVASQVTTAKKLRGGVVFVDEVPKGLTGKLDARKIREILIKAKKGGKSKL
Method in brief: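 Counter-screen for direct inhibition of the luciferase enzyme by approved-drug library compounds, run at 10 nM enzyme in 50 mM Tris acetate (final). Luminescence was read within 5 min of enzyme-buffer addition and normalized to PTC124 versus DMSO (0%).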

[8] = S16 Schwann cell viability assay (CellTiter-Glo assay) (AID 624031);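 further: cellular ATP luminescence as a viability measure; plate controls were DMSO-treated cells for no effect and cell-free wells for full effect; nearly all actives have a fitted effect of over 70% in size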
Method in brief: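 Untransfected S16 rat Schwann cells; compound 24 h, 37 °C/5% CO2; CellTiter-Glo ATP luminescence. % activity vs no-cell wells and DMSO controls (0%); concentration-effect curves classed by r2, response magnitude, activity.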

[9] = S16 Schwann cell PMP22 intronic element firefly luciferase assay (AID 624032);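 further: plate controls were DMSO for no effect and PTC124 positive control mean for full effect; nearly all actives have a fitted effect of over 30% in size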
Method in brief: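 Rat S16 Schwann cells stably carrying a PMP22 intronic element-driven Fluc reporter were seeded overnight, then exposed to compounds for 24 h at 37 °C. Luminescence was normalized to PTC124 (positive control) and DMSO (0% activity).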

[10] = qHTS Assay for Identifying Gametocytocidal Compounds (AID 743244);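 further: on the % scale 0 is the no-effect control and ±100 the full control effect; actives lower the fluorescent signal which means gametocytes are killed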; details: P. falciparum 3D7 stage III-V gametocytes, alamarBlue, 72 h; max response: stronger effect = lower value
Method in brief: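 P. falciparum 3D7 stage III–V gametocytes (20,000 cells/well) were exposed to compounds for 72 h at 37 °C, 5% CO2. AlamarBlue was then added for 24 h; decreased resorufin fluorescence (Ex 525/Em 598 nm) indicated loss of viability.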

[11] = P-glycoprotein substrates identified in KB-8-5-11 adenocarcinoma cell line, qHTS therapeutic library screen (AID 1346987); further: on the % scale 0 is the no-effect control and ±100 the full control effect; nearly all actives have a fitted effect of over 65% in size
Method in brief: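 Luminescence from CellTiter-Glo, read 5 min after addition, quantified survival of KB-8-5-11 (P-gp-overexpressing) cells exposed to compounds for 72 h. AC50 was derived from concentration-response curves.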

[12] = qHTS for Inhibitors of the Functional Ribonucleoprotein Complex (vRNP) of Lassa (LASV) Arenavirus: LASV Primary Screen - GLuc reporter signal (AID 1347082; calls by dose curve; tested in HEK293 reporter line; further: on the % scale 0 is the no-effect control and ±100 the full control effect; nearly all actives have a fitted effect of over 60% in size)
[13] = qHTS for Inhibitors of the Functional Ribonucleoprotein Complex (vRNP) of Lassa (LASV) Arenavirus: Viability assay - alamar blue signal for LASV Primary Screen (AID 1347083; calls by dose curve; tested in HEK293 reporter line; further: on the % scale 0 is the no-effect control and ±100 the full control effect; nearly all actives have a fitted effect of over 80% in size)
[14] = qHTS for Inhibitors of the Functional Ribonucleoprotein Complex (vRNP) of Lymphocytic Choriomeningitis Arenaviruses (LCMV): Viability assay - alamar blue signal for LCMV Primary Screen (AID 1347085; calls by dose curve; tested in HEK293 reporter line; further: on the % scale 0 is the no-effect control and ±100 the full control effect; nearly all actives have a fitted effect of over 80% in size)
[15] = target: Nucleoprotein (Lymphocytic choriomeningitis virus (strain Armstrong)) (UniProt P09992); assay: qHTS for Inhibitors of the Functional Ribonucleoprotein Complex (vRNP) of Lymphocytic Choriomeningitis Arenaviruses (LCMV): LCMV Primary Screen - GLuc reporter signal (AID 1347086; calls by dose curve; further: on the % scale 0 is the no-effect control and ±100 the full control effect; nearly all actives have a fitted effect of over 70% in size)
Nucleoprotein (Lymphocytic choriomeningitis virus (strain Armstrong)), sequence (P09992 whole entry, looked up): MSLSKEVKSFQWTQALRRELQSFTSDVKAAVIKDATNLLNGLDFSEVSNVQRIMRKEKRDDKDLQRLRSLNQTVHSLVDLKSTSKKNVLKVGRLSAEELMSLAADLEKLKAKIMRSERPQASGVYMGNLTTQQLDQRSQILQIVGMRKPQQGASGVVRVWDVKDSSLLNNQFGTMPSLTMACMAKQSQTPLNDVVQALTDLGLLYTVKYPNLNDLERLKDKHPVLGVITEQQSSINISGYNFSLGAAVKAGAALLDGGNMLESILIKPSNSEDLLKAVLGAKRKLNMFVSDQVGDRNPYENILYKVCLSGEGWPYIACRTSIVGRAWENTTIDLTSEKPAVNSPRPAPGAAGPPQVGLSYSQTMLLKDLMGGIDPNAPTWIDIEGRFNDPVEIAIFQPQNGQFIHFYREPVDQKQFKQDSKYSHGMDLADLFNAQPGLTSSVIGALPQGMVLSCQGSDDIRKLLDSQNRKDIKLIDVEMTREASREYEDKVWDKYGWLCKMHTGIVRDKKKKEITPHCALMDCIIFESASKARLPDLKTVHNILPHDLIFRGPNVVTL

3D7 = assay: qHTS profiling for inhibitors of Plasmodium falciparum proliferation (AID 504749);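 further: 0% = DMSO vehicle and full inhibition = artemisinin control; nearly all actives have a fitted effect of over 60% in size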; details: P. falciparum in erythrocytes, SYBR Green DNA, 72 h; series mostly up to 28.7 µM
Method in brief: (§1)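 Quantitative HTS: compounds pinned into medium, infected erythrocytes added (0.3% parasitemia, 2.5% hematocrit), 72 h culture at 37 C under 5% CO2. Saponin/Triton lysis with SYBR Green I, overnight RT, then fluorescence read.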

7G8 = assay: as above; details: P. falciparum in erythrocytes, SYBR Green DNA, 72 h; series mostly up to 28.7 µM
Method in brief: as §1

AA1029 = assay: as above; details: P. falciparum in erythrocytes, SYBR Green DNA, 72 h; series mostly up to 28.7 µM
Method in brief: as §1

AS120 = assay: as above; details: P. falciparum in erythrocytes, SYBR Green DNA, 72 h; series mostly up to 28.7 µM
Method in brief: as §1

ATS189 = assay: as above; details: P. falciparum in erythrocytes, SYBR Green DNA, 72 h; series mostly up to 28.7 µM
Method in brief: as §1

ATS95 = assay: as above; details: P. falciparum in erythrocytes, SYBR Green DNA, 72 h; series mostly up to 28.7 µM
Method in brief: as §1

C2A = assay: as above; details: P. falciparum in erythrocytes, SYBR Green DNA, 72 h; series mostly up to 28.7 µM
Method in brief: as §1

CP185 = assay: as above; details: P. falciparum in erythrocytes, SYBR Green DNA, 72 h; series mostly up to 28.7 µM
Method in brief: as §1

CP191 = assay: as above; details: P. falciparum in erythrocytes, SYBR Green DNA, 72 h; series mostly up to 28.7 µM
Method in brief: as §1

CP192 = assay: as above; details: P. falciparum in erythrocytes, SYBR Green DNA, 72 h; series mostly up to 28.7 µM
Method in brief: as §1

CP194 = assay: as above; details: P. falciparum in erythrocytes, SYBR Green DNA, 72 h; series mostly up to 28.7 µM
Method in brief: as §1

CP201 = assay: as above; details: P. falciparum in erythrocytes, SYBR Green DNA, 72 h; series mostly up to 28.7 µM
Method in brief: as §1

CP203 = assay: as above; details: P. falciparum in erythrocytes, SYBR Green DNA, 72 h; series mostly up to 28.7 µM
Method in brief: as §1

CP211 = assay: as above; details: P. falciparum in erythrocytes, SYBR Green DNA, 72 h; series mostly up to 28.7 µM
Method in brief: as §1

CP215 = assay: as above; details: P. falciparum in erythrocytes, SYBR Green DNA, 72 h; series mostly up to 28.7 µM
Method in brief: as §1

CP217 = assay: as above; details: P. falciparum in erythrocytes, SYBR Green DNA, 72 h; series mostly up to 28.7 µM
Method in brief: as §1

CP237 = assay: as above; details: P. falciparum in erythrocytes, SYBR Green DNA, 72 h; series mostly up to 28.7 µM
Method in brief: as §1

CP238 = assay: as above; details: P. falciparum in erythrocytes, SYBR Green DNA, 72 h; series mostly up to 28.7 µM
Method in brief: as §1

CP247 = assay: as above; details: P. falciparum in erythrocytes, SYBR Green DNA, 72 h; series mostly up to 28.7 µM
Method in brief: as §1

CP250 = assay: as above; details: P. falciparum in erythrocytes, SYBR Green DNA, 72 h; series mostly up to 28.7 µM
Method in brief: as §1

CP252 = assay: as above; details: P. falciparum in erythrocytes, SYBR Green DNA, 72 h; series mostly up to 28.7 µM
Method in brief: as §1

CP256 = assay: as above; details: P. falciparum in erythrocytes, SYBR Green DNA, 72 h; series mostly up to 28.7 µM
Method in brief: as §1

C[N+](C)(C)CC(=O)[O-]
inactive: Potency [1] | Potency [2] | outcome [3] | activity change, negative = inhibition ([4]; at 57.5 µM (top of the series)) 3.78% | Potency [5] | Potency [6] | Potency [7] | Potency [8] | Potency [9] | max response [10] 14.9% | Potency [11] | Potency [12] | Potency [13] | Potency [14] | Potency [15] | Potency (3D7) | Potency (7G8) | Potency (AA1029) | Potency (AS120) | Potency (ATS189) | Potency (ATS95) | Potency (C2A) | Potency (CP185) | Potency (CP191) | Potency (CP192) | Potency (CP194) | Potency (CP201) | Potency (CP203) | Potency (CP211) | Potency (CP215) | Potency (CP217) | Potency (CP237) | Potency (CP238) | Potency (CP247) | Potency (CP250) | Potency (CP252) | Potency (CP256)
6.22%: max response ([4]; measured here: lipid channel max response)
0.576%: max response ([4]; measured here: cell count channel max response)
